Test results from the supplement of paper PMC12350171.
Structures can show the parent of a compound that is named as a salt.

test system: Haemophilus parainfluenzae; assay: growth AUC normalised to DMSO control (fraction of control); higher = less growth inhibition, active = hit call of the paper; conditions: 20 µM;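 active = AUC significantly below DMSO controls by Student t-fit with adjusted P under 0.01; inactive = not significantly reduced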
Method in brief: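 Three biological replicates were carried out, with OD578 read hourly for 24 h. Before inoculation at a starting OD578 of 0.01, pathogens were passaged anaerobically twice; plates were pre-reduced mGAM containing 20 μM compound and 1% DMSO, sealed with breathable membranes, and the Haemophilus parainfluenzae medium carried added hemin and NAD. Area under each growth curve was calculated by the trapezoidal rule up to the exponential-to-stationary transition and normalised to DMSO controls on the same plate.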

Compound	growth AUC normalised to DMSO control
CN(C)CCCSC(=N)N [Dimaprit dihydrochloride]	1.01 (inactive)
COC(=O)C1=C(C#N)NC(C)=C(C(=O)OC(C)C)C1c1cccc([N+](=O)[O-])c1 (centres undefined) [Nilvadipine]	0.985 (inactive)
CC1CNc2c(cccc2S(=O)(=O)N[C@@H](CCCNC(=N)N)C(=O)N2CC[C@@H](C)C[C@@H]2C(=O)O)C1 (some centres undefined) [Argatroban]	1.04 (inactive)
CC(=O)OCC(CCn1cnc2cnc(N)nc21)COC(C)=O [Famciclovir]	1.02 (inactive)
CC(=O)N[C@@H](CS)C(=O)O [Acetylcysteine]	1.07 (inactive)
CCCCC(CC)CNC(=N)NC(=N)NCCCCCCNC(=N)NC(=N)NCC(CC)CCCC (centres undefined) [Alexidine dihydrochloride]	0.861 (inactive)
CC(C)(C)NC[C@H](O)COc1nsnc1N1CCOCC1 [Timolol maleate salt]	1.02 (inactive)
Cc1ccccc1N1C(=O)c2cc(S(N)(=O)=O)c(Cl)cc2NC1C (centres undefined) [Metolazone]	0.966 (inactive)
C[C@]12CCC(=O)C=C1CC[C@@H]1[C@@H]2C(=O)C[C@@]2(C)[C@H]1CC[C@]2(O)C(=O)CO [Cortisone]	0.971 (inactive)
CN(C(=O)C(Cl)Cl)c1ccc(OC(=O)c2ccco2)cc1 [Diloxanide furoate]	0.954 (inactive)
CN(C)CCCN1c2ccccc2Sc2ccc(Cl)cc21 [Chlorpromazine hydrochloride]	0.981 (inactive)
CCC1(C)CC(=O)NC1=O (centres undefined) [Ethosuximide]	1.06 (inactive)
c1ccc(CNc2ncnc3nc[nH]c23)cc1 [Aminopurine, 6-benzyl]	1 (inactive)
CCC(=O)O[C@@H](O[P@](=O)(CCCCc1ccccc1)CC(=O)N1C[C@H](C2CCCCC2)C[C@H]1C(=O)O)C(C)C [Fosinopril]	1.02 (inactive)
NCc1ccccc1CC(=O)N[C@@H]1C(=O)N2C(C(=O)O)=C(CSc3nnnn3CC(=O)O)CS[C@H]12 [Ceforanide]	0.0189 (active)
Nc1ccc(S(=O)(=O)Nc2nccs2)cc1 [Sulfathiazole]	1.03 (inactive)
C[C@H](O)C(=O)Nc1c(I)c(C(=O)NC(CO)CO)c(I)c(C(=O)NC(CO)CO)c1I [Iopamidol]	1.07 (inactive)
NC1CCN(c2c(F)cc3c(=O)c(C(=O)O)cn(C4CC4)c3c2Cl)C1 (centres undefined) [Clinafloxacin]	0.0486 (active)
COc1c2occc2c(OC)c2c(=O)cc(C)oc12 [Khellin]	0.993 (inactive)
COc1ccccc1Oc1c(NS(=O)(=O)c2ccc(C(C)(C)C)cc2)nc(-c2ncccn2)nc1OCCO [Bosentan]	0.966 (inactive)

Compound	growth AUC normalised to DMSO control
C[C@]12CC[C@@H]3c4ccc(O)cc4CC[C@H]3[C@@H]1CC[C@@H]2O [Estradiol-17 beta]	1 (inactive)
CC(C)(S)C(N)C(=O)O (racemic) [D,L-Penicillamine]	0.981 (inactive)
O=C(O[C@@H]1C[C@@H]2C[C@H]3C[C@H](C1)N2CC3=O)c1c[nH]c2ccccc12 [Dolasetron mesilate]	1.06 (inactive)
CN(C)CCOC(c1ccccc1)c1ccccc1 [Diphenhydramine hydrochloride]	0.992 (inactive)
CC(NCCC(c1ccccc1)c1ccccc1)c1ccccc1 (centres undefined) [Fendiline hydrochloride]	0.986 (inactive)
CC1(C)S[C@@H]2[C@H](NC(=O)[C@H](NC(=O)N3CCNC3=O)c3ccccc3)C(=O)N2[C@H]1C(=O)O [Azlocillin sodium salt]	0.0396 (active)
CC(=O)OCC(=O)[C@@]12N=C(C)O[C@@H]1C[C@H]1[C@@H]3CCC4=CC(=O)C=C[C@]4(C)[C@H]3[C@@H](O)C[C@@]12C [Deflazacort]	1.02 (inactive)
CC(C)NC[C@@H](O)COc1ccc(CC(N)=O)cc1 [(R,+) Atenolol]	0.98 (inactive)
CCCCC(CC)CN1CN(CC(CC)CCCC)CC(C)(N)C1 (centres undefined) [Hexetidine]	1.08 (inactive)
CC[N+](CC)(CC)CCOc1cccc(OCC[N+](CC)(CC)CC)c1OCC[N+](CC)(CC)CC [Gallamine triethiodide]	1.09 (inactive)
CCCCC(=O)O[C@H]1CC[C@H]2[C@@H]3CCc4cc(O)ccc4[C@H]3CC[C@]12C [Estradiol Valerate]	1.06 (inactive)
CC(C)NCC(O)c1ccc(O)c(O)c1 (single isomer, unassigned; (-)) [(-) Isoproterenol hydrochloride]	1.03 (inactive)
CN1CC2c3ccccc3Oc3ccc(Cl)cc3C2C1 (centres undefined) [Asenapine maleate]	0.851 (active)
OCCN(CCO)c1nc(N2CCCCC2)c2nc(N(CCO)CCO)nc(N3CCCCC3)c2n1 [Dipyridamole]	0.993 (inactive)
O=C(NCC(O)CO)c1c(I)c(C(=O)NCC(O)CO)c(I)c(N(CCO)C(=O)CO)c1I (centres undefined) [Ioversol]	1.06 (inactive)
CO[C@@]1(NC(=O)C2SC(=C(C(N)=O)C(=O)O)S2)C(=O)N2C(C(=O)O)=C(CSc3nnnn3C)CS[C@@H]21 (some centres undefined) [Cefotetan]	0.0395 (active)
Cn1c(=O)c2c(ncn2C)n(C)c1=O [Caffeine]	1.04 (inactive)
O=C1C(CC[S+]([O-])c2ccccc2)C(=O)N(c2ccccc2)N1c1ccccc1 (centres undefined) [Sulfinpyrazone]	1.02 (inactive)
C=C1c2cccc(O)c2C(O)=C2C(=O)[C@]3(O)C(O)=C(C(N)=O)C(=O)[C@@H](N(C)C)[C@@H]3[C@@H](O)[C@H]12 [Methacycline hydrochloride]	0.0347 (active)
